Bioassay records as filed in PubChem.
Sampled rows, rich in hits. Any-hit rate of the full collection: about 2%.
Neddylation inh – blocks human cullin neddylation. P61081+Q13564. TR-FRET cullin neddylation, biochemical. inhibition, % at 25 µM. 360,000 compounds, 0.58% hits; in the data active means inhibition above about 36%
HGIII-sPLA2 inh – Blocks human group III sPLA2 activity; Q9NZ20; 370,000 compounds, 0.56% hits; AID 743126; inhibition, % at 12.2 µM; QFRET BODIPY PC-A2 liposome hydrolysis, fluorescence;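 active means inhibition above mean plus 3 SD of compounds lying within the high and low control bounds, cut at about 19% in these data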;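 further: 0% = median of test compound wells and 100% = no enzyme DMSO wells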
DAGLB inh – diacylglycerol lipase beta (human) inhibition; Q8NCG7; HEK293T DAGLB membrane lysate, EnzChek fluorogenic substrate; inhibition, % at 5.17 µM; 340,000 compounds, 0.059% hits; AID 504411; in the data active means inhibition above about 34%;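 further: 0% = enzyme with vehicle and 100% = wells lacking enzyme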
Target sequence (Q8NCG7 whole entry, looked up): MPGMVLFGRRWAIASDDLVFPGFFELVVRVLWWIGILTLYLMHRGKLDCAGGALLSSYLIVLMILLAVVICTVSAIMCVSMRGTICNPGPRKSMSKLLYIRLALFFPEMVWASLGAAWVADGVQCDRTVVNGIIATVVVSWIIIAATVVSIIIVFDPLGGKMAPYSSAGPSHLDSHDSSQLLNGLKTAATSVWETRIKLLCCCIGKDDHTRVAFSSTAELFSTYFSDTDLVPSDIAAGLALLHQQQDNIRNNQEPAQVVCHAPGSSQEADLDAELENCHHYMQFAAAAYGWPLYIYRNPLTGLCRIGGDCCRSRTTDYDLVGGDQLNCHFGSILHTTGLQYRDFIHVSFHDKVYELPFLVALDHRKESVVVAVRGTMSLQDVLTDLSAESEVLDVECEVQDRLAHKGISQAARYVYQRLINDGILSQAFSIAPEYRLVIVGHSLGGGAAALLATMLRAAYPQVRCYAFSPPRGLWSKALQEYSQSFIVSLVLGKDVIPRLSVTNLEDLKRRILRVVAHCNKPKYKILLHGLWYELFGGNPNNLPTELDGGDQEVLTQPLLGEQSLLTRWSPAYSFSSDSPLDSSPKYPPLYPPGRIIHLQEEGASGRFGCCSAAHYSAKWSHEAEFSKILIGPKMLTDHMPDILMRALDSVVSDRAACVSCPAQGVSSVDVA
NadD block – blocks S. aureus nicotinate mononucleotide adenylyltransferase; 360,000 compounds, 0.78% hits; AID 602399; inhibition, % at 20 µM; purified NadD enzyme, colorimetric absorbance read-out; in the data active means inhibition above about 26%
ARNT TACC3 PPI – disrupts binding between human ARNT and TACC3 | inhibition, % at 9.99 µM | AlphaScreen His-ARNT PAS-B/GST-TACC3 binding, luminescence; TACC3 fragment carries E629A point mutation | 390,000 compounds, 0.66% hits;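 active means mean inhibition of replicates at least 50% and at least half of replicates each reaching 50%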;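 further: 0% = complete ARNT plus TACC3 wells and 100% = ARNT alone without TACC3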
hGIII sPLA2 conf – human GIII-sPLA2 inhibition, confirmation | shares compounds with HGIII-sPLA2 inh | recombinant hGIII-sPLA2, BODIPY PC-A2 QFRET fluorescence | inhibition, % at 12.2 µM | 2,000 compounds, 34% hits;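 active means mean inhibition across triplicates above the hit cutoff set in the earlier primary screen, cut at about 19% in these data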;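 further: 0% = enzyme with DMSO and 100% = DMSO wells lacking enzyme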
BODIPY interf – counter-screen for HGIII-sPLA2 inhibitors: 535nm fluorescence interference. shares compounds with HGIII-sPLA2 inh. 2,000 compounds, 8.5% hits. AID 743282. BODIPY FL product fluorescence interference, QFRET. inhibition, % at 12.2 µM;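 active means average inhibition above the solvent-only control mean plus 3 SD, cut at about 6% in these data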;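 further: 0% = DMSO with substrate plus product and 100% = DMSO with substrate alone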
BODIPY interf DR – interferes with 535nm fluorescence in dose response counter-screen | BODIPY FL product fluorescence interference, cell-free | IC50, µM | shares compounds with HGIII-sPLA2 inh | 240 tested, under 10 active;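 active means IC50 at or below 10 µM; inactive means IC50 above 10 µM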
Active calls of the source: *; . = no result shown.

SMILES	Neddylation inh	HGIII-sPLA2 inh	DAGLB inh	NadD block	ARNT TACC3 PPI	hGIII sPLA2 conf	BODIPY interf	others
C[C@@H]1CCCCO[C@H](CN(C)C(=O)Cc2ccccc2)[C@H](C)CN([C@H](C)CO)C(=O)c2cc(NC(=O)c3ccccc3)ccc2O1	.	.	.	.	-6	.	.
COc1ccc(S(=O)(=O)Nc2ccc3c(c2)C(=O)N([C@H](C)CO)C[C@@H](C)[C@@H](CN(C)C(=O)Cc2ccccc2)OCCCC[C@H](C)O3)cc1	.	.	.	.	3	.	.
O=C(NC(=S)N1CCN(C/C=C/c2ccccc2)CC1)c1c(F)cccc1F	-2	27*	-2	-4	-2	24*	-2
COc1cc(N(C)C)ccc1C=c1c2ccccc2n2c1cc(-c1ccccc1)[n+]2C	-28	45*	34	13	41*	52*	-19	BODIPY interf DR=>122
S=c1nc[nH]c2c1[nH]c1ccccc12	-242	6	-1	3	2	.	.
CC(=O)N1[C@H](CO)[C@H](c2ccccc2)[C@@H]1CN(C(=O)c1ccc(F)cc1)C(C)C	.	.	.	.	2	.	.
O=C(N[C@@H]1CC[C@@H](CC(=O)N2CCCCC2)O[C@@H]1CO)c1cccc(F)c1	.	.	.	.	4	.	.
CN(C)C=NC1=NN(c2cccc(C(F)(F)F)c2)CC1	-1	21*	2	2	-6	-5	-3
COc1ccc(C(=O)Nc2ccc3c(c2)OC[C@H](C)NC[C@H](C)[C@H](OC)CN(C)C3=O)cc1	.	.	.	.	-3	.	.
COc1ccc(NC(=O)c2cc(-c3cc(C)ccc3O)n[nH]2)cc1Cl	7	20*	-4	-3	1	-3	-1
O=C(C[C@@H]1CC[C@H](NC(=O)Nc2cc(F)ccc2F)[C@@H](CO)O1)Nc1ccccc1	.	.	.	.	-6	.	.
CNc1nn(-c2cccc(Cl)c2)nc1N	0	22*	2	3	4	35*	3	BODIPY interf DR=>122
CC(C)c1cc(C(=O)NNC(=S)NCc2ccco2)c(O)c(C(C)C)c1	.	51*	0	3	-19	57*	4	BODIPY interf DR=>122
C[C@H]1CN([C@@H](C)CO)C(=O)c2cccc(NC(=O)Nc3cccc4ccccc34)c2O[C@H]1CN(C)C(=O)Nc1ccc2c(c1)OCO2	.	.	.	.	25	.	.
Cc1ccc(C(=O)NC(=S)NNC(=O)c2ccccc2)cc1	0	24*	-1	-1	4	40*	-4	BODIPY interf DR=>122
CCOCCCNC(=O)C1CCN(C(=O)N(C)C)CC1	-6	20*	0	-3	2	-1	-5
CCN(CCCCCN(C)C)Cc1cc2ccccc2o1	-3	21*	1	-1	-8	-2	-19
CC1CN(C(=S)NC(=O)c2ccco2)CC(C)O1 (configuration not stated)	-8	22*	-1	-5	-3	0	-3
Cc1ccc(C)c(N2CCN(CC3CCCCC3)CC2)c1	-4	21*	-7	-8	-12	15	-12
C#CC[N+](C)(C)CCCCCCCCCC	-3	19*	3	0	4	1	-15
CSC1=N/C(=C/c2cccnc2)C(=O)N1Cc1ccc(Cl)cc1	22	32*	-1	6	-2	3	-14
CCOC(=O)C1=C(C)NC(C)=C(C(=O)OCC)C1C(=O)OCC(=O)NC1(C#N)CCCCC1	.	-5	0	-8	-7	.	.
CCCCN1C(=O)Cc2c1nc(N)c1c(N)nc(N(CCC)CCC)c(C#N)c21	-44	28*	-12	14	40	11	-8
C[C@@H]1CCCCO[C@H](CN(C)Cc2ccc(Cl)c(Cl)c2)[C@H](C)CN([C@@H](C)CO)C(=O)c2cc(NS(C)(=O)=O)ccc2O1	.	.	.	.	-1	.	.
